Shown are actives, neighbours in structure and some others; about 6% of the full set was active somewhere.
D3 ag = agonists of human D3 dopamine receptor; max activation, %; AID 652048; 410,000 compounds, 0.58% hits; D3R DiscoveRx beta-arrestin cells, luminescence, 90 min; P35462; in the data active means max activation above about 30%; further: 0% is about no effect
Target sequence (P35462 whole entry, looked up): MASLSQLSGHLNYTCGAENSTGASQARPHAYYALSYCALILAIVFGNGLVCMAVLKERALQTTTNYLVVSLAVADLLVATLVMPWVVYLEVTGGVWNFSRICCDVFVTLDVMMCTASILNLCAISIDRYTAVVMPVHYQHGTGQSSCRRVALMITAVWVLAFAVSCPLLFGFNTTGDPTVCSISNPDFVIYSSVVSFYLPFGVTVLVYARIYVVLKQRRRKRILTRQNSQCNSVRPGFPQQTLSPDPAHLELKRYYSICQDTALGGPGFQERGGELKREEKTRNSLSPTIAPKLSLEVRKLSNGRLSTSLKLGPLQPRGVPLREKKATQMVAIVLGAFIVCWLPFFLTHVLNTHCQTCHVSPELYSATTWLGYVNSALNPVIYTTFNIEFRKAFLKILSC
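Agonist-mode cell screen: cells plated at 1500/well and incubated overnight at 37 °C, then exposed to library compounds for 90 min at 37 °C. Detection reagent was added for 30–60 min at room temperature, and luminescence was read.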
D1 antagonist = antagonists of human D1 dopamine receptor | P21728 | HEK293 TREx D1 cells, calcium flux, dopamine EC80; hits give low values | activity change, negative = inhibition, % at 10 µM | 360,000 compounds, 3.2% hits | AID 504652; in the data active means activity change below about -30%; further: on the % scale 0 is the no-effect control and ±100 the full control effect
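Using tetracycline-induced force-coupled D1 Hek293 cells and a calcium dye, signals were followed for 180 s after compound, then for 180 s after EC80 dopamine, to detect inhibitors.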
DRD3 antagonist = blocks the human D3 dopamine receptor. D3R cells, DiscoveRx beta-arrestin luminescence, antagonist mode; hits give low values. AID 652054. max response, negative = inhibition, %. 360,000 compounds, 2.5% hits. P35462; in the data active means max response below about -50%; inconclusive means no clear call, values can overlap the other calls; further: on the % scale 0 is the no-effect control and ±100 the full control effect
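Cells expressing the human receptor were seeded at 1500 cells/well, incubated overnight at 37 degrees C in 5% CO2, then exposed to library compounds with dopamine controls for 90 minutes at 37 degrees C before luminescent detection.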
D1 agonist = human D1 receptor agonism. P21728. HEK293 T-REx D1 cells, calcium flux, agonist mode. activation, % at 2 µM. 360,000 compounds, 1% hits. AID 504660; in the data active means activation above about 30%; further: 0% is about no effect
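Tetracycline-induced HEK293 TREx D1 cells, force-coupled to calcium signalling, were dye-loaded with a no-wash calcium kit. Compound was pin-added after a 10 s baseline. Fluorescence was read kinetically at 1 cycle/s for 180 s, with calcium rises flagged as agonism.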
D1 PAM = enhances dopamine response at the human D1 receptor; HEK293 TREx D1 cells, calcium flux, dopamine EC20 potentiation; 360,000 compounds, 0.036% hits; potentiation, % at 10 µM; P21728; in the data active means potentiation above about 30%; further: 0% is about no effect
* marks the source's active call; other numbers are inactive results; u = inconclusive; x = not tested or not shown.

SMILES	D3 ag	D1 antagonist	DRD3 antagonist	D1 agonist	D1 PAM
CC(=O)N1c2ccc(S(=O)(=O)NCCC(=O)Nc3ccc(Br)c(C)c3)cc2CC1C (stereo not drawn)	-4	-3	x	4	-4
CC(=O)NN=C1CCC(c2ccccc2)CC1 (stereo not drawn)	2	-3	3	1	-9
Nc1cc(N)nc(SCCOc2ccccc2F)n1	2	1	27	0	1
COc1ccc(Br)c(C(=O)Nc2cc3c(cc2N2CCOCC2)n(C)c(=O)n3C)c1	-5	8	x	1	1
COc1ccc(Cl)cc1NC(=O)[C@@]1(CC(=O)O)CC(/C=C/c2ccccc2)=NO1	-1	-35*	-12	4	4
Cc1oc2c(cc(NS(=O)(=O)c3ccc(Cl)cc3)c3ccccc32)c1C(=O)O	1	4	-11	3	0
COc1cccc(CNC(=O)c2cc(C)nc3ccccc23)c1	10	-39*	-21	3	-6
CCOc1ccc(C(=O)NCCS(=O)(=O)N2CCN(c3cccc(Cl)c3)CC2)cc1	-11	-8	x	5	-1
OC(CSc1c(Cl)cccc1Cl)CN1CCN(c2ccc(F)cc2)CC1 (stereo not drawn)	-39	6	-89*	1	-1
Nc1c(C(=O)Nc2ccc(Cl)cc2F)sc2nc(-c3cccs3)ccc12	8	-38*	x	16	0
Cc1ccc2cc(C#N)c(N3CCN(C)CC3)nc2c1	-19	-15	-82*	0	-6
NC(=O)CC(NC(=O)Cc1ccc(Br)cc1)c1ccc(NCCN2CCCCC2)c([N+](=O)[O-])c1 (stereo not drawn)	7	-45*	-21	4	0
CCOc1ccc(N(CC)S(=O)(=O)c2cc(Br)cc3c2N(C(C)=O)C(C)C3)cc1 (stereo not drawn)	-5	-8	x	0	1
CCOC(=O)c1sc(NC(=O)Nc2ccc(Cl)cc2)cc1C	5	-58*	12	29	-10
Cc1ccc(C(=O)NCc2ccco2)cc1[N+](=O)[O-]	1	-37*	-7	0	-3
COc1cc(CNCc2ccccn2)ccc1OCc1ccc(Cl)cc1	-7	-9	-2	24	-8
COc1ccc(CCNC(=O)c2ccc(Cn3c(=O)c4ccccc4n(Cc4cccc(F)c4)c3=O)cc2)cc1OC	4	13	x	7	-3
N#Cc1ccsc1NC(=O)c1cnccn1	-3	-7	-52*	2	-3
COc1ccccc1CN1C[C@@H]2C[C@@H](c3[nH]c4c(C)cccc4c3C)N3CCC[C@@]23C1=O	6	70	24	44*	32*
COc1ccc2c(c1)C(C)=CC(C)(C)N2S(=O)(=O)c1ccc(NC(C)=O)cc1	-10	1	u	11	-1
NC(=O)NC(Cc1ccccc1)C(=O)N1CCN(S(=O)(=O)c2ccc(Cl)cc2)CC1 (stereo not drawn)	-6	10	-68*	0	-5
CCCCn1c(SCc2ccccc2C#N)nc2c(sc3ccccc32)c1=O	3	10	x	3	0
CCCCC1CCC(C(=O)N(CCC(C)C)c2c(N)n(CCCC)c(=O)[nH]c2=O)CC1 (stereo not drawn)	5	x	31	x	x
Cc1ccc(C2=NN(C(=O)CNCCO)C(c3cccs3)C2)cc1 (stereo not drawn)	3	-33*	3	2	-5
Cc1cccc(C)c1OCCn1nnc2ccccc21	17	-42*	19	8	-2
SMILES	D3 ag	D1 antagonist	DRD3 antagonist	D1 agonist	D1 PAM
CCOc1cc(C2C(C#N)=C(N)OC3=C2C(=O)CC(C)(C)C3)cc([N+](=O)[O-])c1O (stereo not drawn)	4	10	-12	4	-3
COc1ccc(NC(=O)c2oc3ccc(S(=O)(=O)N4CCCCC4)cc3c2C)cc1Cl	-2	-3	x	0	1
COc1ccc(C(NC(=O)C2CCN(CCOc3ccc(Cl)cc3Cl)CC2)c2ccccc2C)cn1 (stereo not drawn)	-11	x	-77*	x	x
Cc1ccc(SCc2c(C(=O)N/N=C/c3ccncc3)nnn2-c2nonc2N)cc1	18	-42*	36	6	-10
COc1cccc(NC(=O)CSc2nc3c(oc4ccccc43)c(=O)n2Cc2ccco2)c1	-2	19	x	6	-3
c1ccc(-c2ncc(CN3CCN(c4ccccn4)CC3)[nH]2)cc1	-12	-11	-105*	2	2

Screening results from PubChem.
